# Measured values: PubChem BioAssay
# Values joined by “and” are separate entries in the source; they are usually repeats but may differ in a detail not shown here. Equal entries are not always repeated. Active and inactive are the calls of the source.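 The calls were made as follows, unless noted: active = thallium flux through the channel raised or lowered by more than 3 SD from vehicle-only wells, actives on both sides; inactive = the rest.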
# Experiments:
# [1] = hESC survival regulators, cell-based (AID 493140; call rule not given here;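 also: cells exposed to compounds for four days before counting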); details: human embryonic stem cell survival screen; stronger effect = higher value
# [2] = liver-stage malaria parasite growth inhibition, primary screen, cell-based, HepG2, luciferase luminescence, HepG2 viability (AID 624349; in the data active = parasite load remaining mostly below about 12%, no sharp cut-off; inactive = mostly above about 10%;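 also: 100% = mean of DMSO negative control wells on the same plate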); details: P. berghei liver stage in HepG2, luciferase luminescence, concentration not given here; parasite load remaining: stronger effect = lower value; viability: measured here: HepG2 viability without parasites
# [3] = Cy5 fluorescence interference with SSB-bound oligo, artefact control for HCV NS3 helicase inhibitor project, biochemical, NIH Clinical Collection, E. coli SSB (AID 743268; call rule not given here)
# [4] = system: Hepatitis C virus NS3 helicase; experiment: HCV NS3 helicase inhibitors, primary screen, biochemical, fluorescence polarization, NIH Clinical Collection (AID 743270; call rule not given here); details: NS3 helicase binding to Cy5-dT15 DNA, stronger effect = higher value, concentration not given here
# [5] = biological target: Single-stranded DNA-binding protein (Escherichia coli (strain K12)) (UniProt P0AGE0); experiment: E. coli SSB displacement from DNA, counter-screen for HCV NS3 helicase inhibitor project, biochemical, fluorescence polarization, NIH Clinical Collection (AID 743271; in the data active = inhibition above about 28%); details: stronger effect = higher value, concentration not given here
# [6] = fluorescence interference in NS3h assay format, artefact control for HCV NS3 helicase inhibitor project, biochemical, NIH Clinical Collection (AID 743272; call rule not given here;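 also: HCV NS3 helicase with a Cy5 labelled single stranded DNA probe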); details: fluorescence interference counterscreen, stronger effect = lower value
# [7] = biological target: 6-phosphogluconate dehydrogenase, decarboxylating (Homo sapiens) (UniProt P52209); experiment: 6PGD enzyme inhibitors, primary screen, biochemical, human, recombinant enzyme, NADPH absorbance (AID 1159550;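 active = at least 20% inhibition of 6-phosphogluconate dehydrogenase activity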); details: recombinant 6PGD, NADPH absorbance 341 nm; at 10 µM; stronger effect = higher value
# [8] = sensitizers of A549 cells to miR-34 induction, primary screen, imaging, A549 dox-inducible miR-34, nuclei and caspase counts (AID 1347080;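 active = compounds whose cell count with miR-34 switched on is under 0.7 times the count with it off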); details: A549 miR-34 inducible, Hoechst nuclei count, 48 h
# [9] = survival rescue of mitochondrial mutant cells in low glucose, primary screen, MELAS cybrids, Rieske KO mouse fibroblasts, CellTiter-Glo (AID 1508586;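 active = mean z-score across replicates of 1.96 or higher in either the MELAS or the Rieske mutant cell line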;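 also: z relative to plate mean and SD of compound and empty wells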)
# [10] = biological target: NAD(+) hydrolase SARM1 (Homo sapiens) (UniProt Q6SZW1); experiment: SARM1 TIR NADase inhibitors, cell lysate, NAD-Glo luminescence (AID 1508614;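 active = compound whose remaining NAD level is above about 45 nM, limit read from the data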;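 also: higher remaining NAD means stronger inhibition of SARM1 NADase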); details: SAM-TIR HEK293T lysate NADase, at 1 µM, stronger effect = higher value
# [11] = biological target: Mitogen-activated protein kinase 7 (Homo sapiens) (UniProt Q13164); experiment: ERK5 transactivation activators in reporter cells, primary screen, cell-based, HTS (AID 1508626;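 active = luciferase signal above three times the same-plate solvent-only control wells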;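 also: luciferase driven by Gal4-ERK5 fusion binding five Gal4 sites before minimal TATA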); details: HeLa Gal4-ERK5 transactivation, 18 h, at 5 µM, stronger effect = higher value
# [12] = viability rescue of complex I mutant cybrids, primary screen, cell-based, galactose medium, ATP luminescence (AID 1645843;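 active = z-score of at least 1.8 in each of two replicates, scored against plate mean and spread of sample wells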;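 also: positive z means more ATP and so rescue of galactose-driven cybrid death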); details: complex I mutant cybrid cells, 72 h, stronger effect = higher value
# [13] = system: F380Y; experiment: modulators of BK channel variants, profiling panel, selectivity assay, cell-based, U2OS BacMam, thallium flux, beta subunits (AID 1259406); details: at 30 µM;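 also: initial slope of Thallos dye fluorescence rise after thallium is added; log ratio against the mean of 0.3% DMSO vehicle wells on the same plate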
# [14] = system: F380Y/beta2Delta; experiment: as above; details: at 30 µM
# [15] = biological target: Calcium-activated potassium channel subunit alpha-1 (Homo sapiens) + Leucine-rich repeat-containing protein 26 (Homo sapiens) (UniProt Q12791+Q2I0M4); experiment: as above; details: F380Y/Slo1WT/gamma1, at 30 µM
# [16] = system: R275C; experiment: as above; details: at 30 µM
# [17] = system: R275C/beta1; experiment: as above; details: at 30 µM
# [18] = system: R275C/beta2Delta; experiment: as above; details: at 30 µM
# [19] = differential killing of epithelial or mesenchymal cells, primary screen, imaging, PC-3E GFP, TEM4-18 mCherry, co-culture (AID 1345086;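 active = compounds killing one labelled cell type while sparing the other, by normalised counts and ratio limits, not self-fluorescent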;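 as to all read-outs here: cells exposed to compound for 72 h before imaging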;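 as to red/green cell ratio (normalised): normalised mesenchymal count divided by normalised epithelial count so high means epithelial killing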); details: imaging cell counts, at 1 µM; for red/green cell ratio (normalised): actives lie on both sides, counts scaled to control wells, 1 = unselective
# [20] = stronger effect = lower value, cell number ratio, induced over uninduced
# [21] = measured here: relative caspase fold change +Dox/-Dox
# [22] = measured here: total cells with miR-34 induction, stronger effect = lower value
# [23] = measured here: total cells without miR-34 induction
# [24] = MELAS cybrid survival, CellTiter-Glo 48 h, stronger effect = higher value
# [25] = Rieske KO mouse fibroblast survival, CellTiter-Glo 72 h
# [26] = measured here: epithelial PC-3E GFP cell survival
# [27] = measured here: mesenchymal TEM4-18 mCherry cell survival
# Calcium-activated potassium channel subunit alpha-1 (Homo sapiens) + Leucine-rich repeat-containing protein 26 (Homo sapiens), sequence (Q2I0M4 whole entry, looked up, one chain of several): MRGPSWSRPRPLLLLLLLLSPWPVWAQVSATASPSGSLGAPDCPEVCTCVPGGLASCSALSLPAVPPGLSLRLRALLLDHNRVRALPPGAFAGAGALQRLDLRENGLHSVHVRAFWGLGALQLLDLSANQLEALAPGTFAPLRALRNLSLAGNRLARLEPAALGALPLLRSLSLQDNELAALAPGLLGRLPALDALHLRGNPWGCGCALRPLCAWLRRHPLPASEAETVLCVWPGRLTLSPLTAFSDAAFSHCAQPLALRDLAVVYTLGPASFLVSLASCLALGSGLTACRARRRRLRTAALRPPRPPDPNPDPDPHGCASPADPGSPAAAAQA
# Mitogen-activated protein kinase 7 (Homo sapiens), sequence (Q13164 whole entry, looked up, the tested form may be a part): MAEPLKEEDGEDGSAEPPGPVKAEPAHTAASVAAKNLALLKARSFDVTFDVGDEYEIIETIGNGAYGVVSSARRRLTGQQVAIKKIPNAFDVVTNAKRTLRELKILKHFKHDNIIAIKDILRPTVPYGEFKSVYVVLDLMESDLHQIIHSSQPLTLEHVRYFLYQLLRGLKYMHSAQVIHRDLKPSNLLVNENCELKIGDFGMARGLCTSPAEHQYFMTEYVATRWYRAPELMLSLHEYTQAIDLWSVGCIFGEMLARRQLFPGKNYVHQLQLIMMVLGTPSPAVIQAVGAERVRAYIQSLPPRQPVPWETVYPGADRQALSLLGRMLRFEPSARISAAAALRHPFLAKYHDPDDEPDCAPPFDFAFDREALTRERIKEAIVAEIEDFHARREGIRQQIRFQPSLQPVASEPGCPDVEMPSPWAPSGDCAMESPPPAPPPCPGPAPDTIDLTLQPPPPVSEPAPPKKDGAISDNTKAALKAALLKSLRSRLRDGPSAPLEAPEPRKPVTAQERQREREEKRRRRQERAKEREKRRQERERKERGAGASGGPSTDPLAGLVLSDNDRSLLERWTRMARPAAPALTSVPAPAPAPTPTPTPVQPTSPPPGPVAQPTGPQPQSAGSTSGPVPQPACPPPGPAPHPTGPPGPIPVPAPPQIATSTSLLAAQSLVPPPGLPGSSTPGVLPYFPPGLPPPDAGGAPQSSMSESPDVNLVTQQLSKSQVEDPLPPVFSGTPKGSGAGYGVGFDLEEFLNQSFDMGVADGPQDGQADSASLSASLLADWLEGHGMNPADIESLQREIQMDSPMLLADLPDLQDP
# NAD(+) hydrolase SARM1 (Homo sapiens), sequence (Q6SZW1 whole entry, looked up, the tested form may be a part): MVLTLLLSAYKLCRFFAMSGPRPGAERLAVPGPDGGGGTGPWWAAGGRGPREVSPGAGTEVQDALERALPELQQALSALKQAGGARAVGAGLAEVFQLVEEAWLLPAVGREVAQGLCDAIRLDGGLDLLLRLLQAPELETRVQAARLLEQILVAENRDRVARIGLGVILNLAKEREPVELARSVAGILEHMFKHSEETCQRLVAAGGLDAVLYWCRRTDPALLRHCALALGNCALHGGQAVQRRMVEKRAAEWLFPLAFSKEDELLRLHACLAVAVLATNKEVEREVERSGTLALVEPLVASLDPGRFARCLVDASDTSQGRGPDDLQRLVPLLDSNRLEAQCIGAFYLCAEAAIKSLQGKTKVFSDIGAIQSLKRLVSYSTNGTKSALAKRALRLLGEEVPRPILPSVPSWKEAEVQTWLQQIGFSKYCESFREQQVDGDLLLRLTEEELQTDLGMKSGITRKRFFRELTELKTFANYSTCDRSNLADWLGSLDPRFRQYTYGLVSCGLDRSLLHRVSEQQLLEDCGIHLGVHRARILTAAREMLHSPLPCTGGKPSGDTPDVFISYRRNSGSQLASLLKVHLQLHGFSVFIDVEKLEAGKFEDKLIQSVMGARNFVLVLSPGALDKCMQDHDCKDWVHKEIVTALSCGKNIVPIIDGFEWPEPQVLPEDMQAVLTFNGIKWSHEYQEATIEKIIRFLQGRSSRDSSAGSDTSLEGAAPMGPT
# 6-phosphogluconate dehydrogenase, decarboxylating (Homo sapiens), sequence (P52209 whole entry, looked up): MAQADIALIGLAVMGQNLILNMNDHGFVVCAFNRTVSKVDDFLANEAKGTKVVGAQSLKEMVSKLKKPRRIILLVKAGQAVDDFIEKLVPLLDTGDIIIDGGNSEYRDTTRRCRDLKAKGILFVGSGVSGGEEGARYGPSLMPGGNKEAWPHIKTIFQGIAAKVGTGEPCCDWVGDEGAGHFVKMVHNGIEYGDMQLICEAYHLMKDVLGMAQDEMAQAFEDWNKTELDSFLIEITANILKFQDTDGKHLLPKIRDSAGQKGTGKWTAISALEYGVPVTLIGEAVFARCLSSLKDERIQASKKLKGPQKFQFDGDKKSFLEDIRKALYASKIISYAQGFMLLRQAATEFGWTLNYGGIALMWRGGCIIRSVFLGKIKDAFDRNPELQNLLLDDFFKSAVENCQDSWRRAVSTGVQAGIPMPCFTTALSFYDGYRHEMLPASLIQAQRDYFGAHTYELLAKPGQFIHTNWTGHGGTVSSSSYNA
smiles,measurement,setting,value
CCN1CCN(C(=O)N[C@@H](C(=O)N[C@@H]2C(=O)N3[C@@H]2SC(C)(C)[C@@H]3C(=O)O)c2ccccc2)C(=O)C1=O,survival,[1],1.83 (inactive)
same,parasite load remaining,[2],50.1% (inactive) and 75.4% (inactive) and 36.6% (inactive)
same,viability,[2],89.8% and 93.5% and 71.5%
same,fluorescence ratio,[3],0.99 (inactive)
same,inhibition,[4],-3.18% (inactive)
same,inhibition,[5],-1.24% (inactive)
same,fluorescence ratio,[6],0.98 (inactive)
same,inhibition,[7],12.4% (inactive)
same,fold change,[8]; [20],0.928 (inactive) and 0.85 (inactive) and 0.888 (inactive)
same,fold change,[8]; [21],2.92 and 0.912 and 1.53
same,cell count,[8]; [22],10600 and 8860 and 9900
same,cell count,[8]; [23],11400 and 10400 and 11200
same,z-score,[9]; [24],0.757 (inactive) and -0.0978 (inactive)
same,z-score,[9]; [25],0.573 and 0.405
same,remaining NAD,[10],10 nM (inactive)
same,luciferase signal,[11],72 AU (inactive)
same,z-score,[12],0.5 (inactive) and 0.93 (inactive)
same,log fold change Tl+ flux,[13],-0.0272 (inactive)
same,log fold change Tl+ flux,[14],-0.0244 (inactive)
same,log fold change Tl+ flux,[15],-0.00699 (inactive)
same,log fold change Tl+ flux,[16],-0.096 (active)
same,log fold change Tl+ flux,[17],0.0207 (inactive)
same,log fold change Tl+ flux,[18],-0.0292 (inactive)
COc1cc2c(cc1OC)C1C(=O)c3c(cc4c(c3O)C=CC(C)(C)O4)OC1CO2 (configuration not stated),inhibition,[7],7.64% (inactive)
same,red/green cell ratio (normalised),[19],0.76 (inactive)
same,normalised cell number,[19]; [26],1.04
same,normalised cell number,[19]; [27],0.79
CNCCC=C1c2ccccc2CCc2ccccc21,survival,[1],3.42 (inactive)
same,fluorescence ratio,[3],1.02 (inactive)
same,inhibition,[4],-5.91% (inactive)
same,inhibition,[5],-4.29% (inactive)
same,fluorescence ratio,[6],0.99 (inactive)
same,inhibition,[7],-10.4% (inactive)
same,red/green cell ratio (normalised),[19],1.12 (inactive)
same,normalised cell number,[19]; [26],1.12
same,normalised cell number,[19]; [27],1.26
same,z-score,[9]; [24],-0.337 (inactive)
same,z-score,[9]; [25],-0.307
same,remaining NAD,[10],10 nM (inactive)
same,luciferase signal,[11],120 AU (inactive)
same,z-score,[12],-1.28 (inactive) and -1.35 (inactive)
same,log fold change Tl+ flux,[13],0.169 (active)
same,log fold change Tl+ flux,[14],0.217 (active)
same,log fold change Tl+ flux,[15],0.00764 (inactive)
same,log fold change Tl+ flux,[16],0.0226 (inactive)
same,log fold change Tl+ flux,[17],0.165 (active)
same,log fold change Tl+ flux,[18],0.126 (active)
CC(=O)OCC(=O)[C@@]1(O)CC[C@H]2[C@@H]3C[C@H](C)C4=CC(=O)C=C[C@]4(C)[C@H]3[C@@H](O)C[C@@]21C,parasite load remaining,[2],68.8% (inactive)
same,viability,[2],94.7%
same,fluorescence ratio,[3],0.98 (inactive)
same,inhibition,[4],-2.27% (inactive)
same,inhibition,[5],0.29% (inactive)
same,fluorescence ratio,[6],0.99 (inactive)
same,inhibition,[7],6.5% (inactive)
same,fold change,[8]; [20],0.982 (inactive)
same,fold change,[8]; [21],1.01
same,cell count,[8]; [22],8310
same,cell count,[8]; [23],8460
same,luciferase signal,[11],112 AU (inactive)
same,z-score,[12],-0.46 (inactive)
same,log fold change Tl+ flux,[13],0.0243 (inactive)
same,log fold change Tl+ flux,[14],0.0726 (inactive)
same,log fold change Tl+ flux,[15],0.0089 (inactive)
same,log fold change Tl+ flux,[16],0.0193 (inactive)
same,log fold change Tl+ flux,[17],0.0544 (inactive)
same,log fold change Tl+ flux,[18],0.0284 (inactive)
CCCc1nc(C(C)(C)O)c(C(=O)OCc2oc(=O)oc2C)n1Cc1ccc(-c2ccccc2-c2nn[nH]n2)cc1,parasite load remaining,[2],123% (inactive) and 56.6% (inactive) and 38.5% (inactive)
same,viability,[2],84.8% and 93.3% and 100%
same,inhibition,[7],-1.37% (inactive)
same,red/green cell ratio (normalised),[19],1.07 (inactive)
same,normalised cell number,[19]; [26],1.01
same,normalised cell number,[19]; [27],1.08
same,fold change,[8]; [20],0.993 (inactive) and 0.942 (inactive) and 0.929 (inactive)
same,fold change,[8]; [21],0.262 and 5.26 and 0.77
same,cell count,[8]; [22],7890 and 12500 and 10500
same,cell count,[8]; [23],7940 and 13300 and 11300
same,z-score,[9]; [24],-0.0808 (inactive) and -0.0697 (inactive) and -0.516 (inactive)
same,z-score,[9]; [25],-0.0525 and -0.445 and -0.184
same,remaining NAD,[10],10 nM (inactive)
same,luciferase signal,[11],116 AU (inactive)
same,z-score,[12],0.375 (inactive)
COC(=O)c1cc(=O)c(O)c2c(O)c(O)ccc2c1,inhibition,[7],-4.56% (inactive)
same,red/green cell ratio (normalised),[19],0.88 (inactive)
same,normalised cell number,[19]; [26],1.21
same,normalised cell number,[19]; [27],1.06
C=CC1=C(C(=O)O)N2C(=O)[C@@H](NC(=O)/C(=N\O)c3csc(N)n3)[C@H]2SC1 (stereo in doubt),parasite load remaining,[2],166% (inactive) and 48.1% (inactive)
same,viability,[2],87.7% and 99.2%
same,inhibition,[7],-2.05% (inactive)
same,red/green cell ratio (normalised),[19],1.17 (inactive)
same,normalised cell number,[19]; [26],0.89
same,normalised cell number,[19]; [27],1.04
same,fold change,[8]; [20],0.92 (inactive)
same,fold change,[8]; [21],4.11
same,cell count,[8]; [22],12500
same,cell count,[8]; [23],13600
same,z-score,[9]; [24],-0.152 (inactive)
same,z-score,[9]; [25],-0.423
same,remaining NAD,[10],10 nM (inactive)
same,luciferase signal,[11],264 AU (inactive)
COc1ccc2c3c1O[C@H]1C[C@@H](O)C=C[C@@]31CCN(C)C2,survival,[1],11.9 (inactive)
same,fluorescence ratio,[3],1.03 (inactive)
same,inhibition,[4],-2.77% (inactive)
same,inhibition,[5],-3.95% (inactive)
same,fluorescence ratio,[6],1 (inactive)
same,inhibition,[7],6.78% (inactive)
same,red/green cell ratio (normalised),[19],1.15 (inactive)
same,normalised cell number,[19]; [26],1
same,normalised cell number,[19]; [27],1.15
same,z-score,[9]; [24],0.162 (inactive) and -0.253 (inactive)
same,z-score,[9]; [25],0.459 and -0.846
same,remaining NAD,[10],10 nM (inactive)
same,luciferase signal,[11],64 AU (inactive)
same,z-score,[12],0.28 (inactive) and 0.575 (inactive)
same,log fold change Tl+ flux,[13],0.0204 (inactive)
same,log fold change Tl+ flux,[14],0.0272 (inactive)
same,log fold change Tl+ flux,[15],-0.0208 (inactive)
same,log fold change Tl+ flux,[16],0.0192 (inactive)
same,log fold change Tl+ flux,[17],-0.00593 (inactive)
same,log fold change Tl+ flux,[18],0.0478 (inactive)
C[C@H](CCC(=O)O)[C@H]1CC[C@H]2[C@@H]3[C@@H](O)C[C@@H]4C[C@H](O)CC[C@]4(C)[C@H]3CC[C@]12C,survival,[1],4.92 (inactive)
same,parasite load remaining,[2],52.5% (inactive) and 128% (inactive)
same,viability,[2],109% and 101%
same,fluorescence ratio,[3],0.99 (inactive)
same,inhibition,[4],-1.36% (inactive)
same,inhibition,[5],1.81% (inactive)
same,fluorescence ratio,[6],0.97 (inactive)
same,inhibition,[7],-17.2% (inactive)
same,fold change,[8]; [20],1 (inactive) and 0.854 (inactive)
same,fold change,[8]; [21],1.43 and 1.31
same,cell count,[8]; [22],10300 and 8440
same,cell count,[8]; [23],10300 and 9880
same,z-score,[9]; [24],-0.323 (inactive)
same,z-score,[9]; [25],-0.919
same,remaining NAD,[10],10 nM (inactive)
same,luciferase signal,[11],36 AU (inactive)
same,z-score,[12],-0.425 (inactive)
same,log fold change Tl+ flux,[13],0.0594 (inactive)
same,log fold change Tl+ flux,[14],0.0428 (inactive)
same,log fold change Tl+ flux,[15],0.00339 (inactive)
same,log fold change Tl+ flux,[16],0.0817 (inactive)
same,log fold change Tl+ flux,[17],0.198 (active)
same,log fold change Tl+ flux,[18],0.142 (active)
